From PubChem BioAssay AID1159580 (chemical genetic matrix, 2015)
Values joined by “and” are separate entries in the source; they are usually repeats but may differ in a detail not shown here. Equal entries are not always repeated. The whole screen tested about 5,500 compounds, of which about 2,000 (36%) were called active. About 18% were inconclusive and are not listed. Cut-off read from the data, not from the text of the source: active = normalized growth mostly below about 0.91 (no sharp cut-off); inconclusive = no clear call, values can overlap the other calls; inactive = mostly above about 0.92. The list shows a part of the results.

Test: chemical genetic growth profiling, strain panel (AID 1159580);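 note: tested at 20 µM; growth read once vehicle control cultures reached saturation at 30 °C; 1 = growth at the plate median or of vehicle wells; lower values mean less growth of the strain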
Conditions: S. cerevisiae deletion strains, growth OD

Measured: normalized growth

CCOC(N)=O
inactive: locus YAL013W, strain DEP1, active compounds read low 0.999 | locus YAL021C, strain ccr4, active compounds read low 0.989 | locus YAL026C, strain drs2, active compounds read low 1 | locus YAL030W, strain snc1, active compounds read low 0.994 | locus YBL061C, strain skt5, active compounds read low 0.997 | locus YBR009C, strain hhf1, active compounds read low 0.987 | locus YBR021W, strain FUR4, active compounds read low 0.97 | locus YBR023C, strain chs3, active compounds read low 0.993 | locus YBR171W, strain sec66, active compounds read low 0.99 | locus YBR229C, strain ROT2, active compounds read low 0.999 | locus YBR231C, strain swc5, active compounds read low 0.995 | locus YBR279W, strain paf1, active compounds read low 0.991 | locus YCL011C, strain gbp2, active compounds read low 0.988 | locus YCL016C, strain dcc1, active compounds read low 1 | locus YCL029C, strain bik1, active compounds read low 1.01 | locus YCL061C, strain MRC1, active compounds read low 0.995 | locus YCL069W, strain vba3, active compounds read low 0.997 | locus YCR088W, strain abp1, active compounds read low 1 | locus YDL005C, strain med2, active compounds read low 0.986 | locus YDL035C, strain GPR1, active compounds read low 1.01 | locus YDL040C, strain nat1, active compounds read low 0.989 | locus YDL074C, strain BRE1, active compounds read low 1 | locus YDL101C, strain DUN1, active compounds read low 1 | locus YDL134C, strain PPH21, active compounds read low 1.01 | locus YDL185W, strain tfp1, active compounds read low 1.01 | locus YDL192W, strain arf1, active compounds read low 1.01 | locus YDR001C, strain nth1, active compounds read low 1 | locus YDR069C, strain doa4, active compounds read low 0.985 | locus YDR101C, strain arx1, active compounds read low 1 | locus YDR137W, strain rgp1, active compounds read low 1.01 | locus YDR150W, strain NUM1, active compounds read low 1 | locus YDR159W, strain sac3, active compounds read low 0.984 | locus YDR162C, strain NBP2, active compounds read low 0.973 | locus YDR195W, strain ref2 0.933 | locus YDR297W, strain sur2, active compounds read low 0.992 | locus YDR318W, strain mcm21, active compounds read low 1.02 | locus YDR334W, strain swr1, active compounds read low 1 | locus YDR335W, strain msn5, active compounds read low 0.997 | locus YDR388W, active compounds read low 1.01 | locus YDR392W, strain spt3, active compounds read low 0.997 | locus YDR502C, strain sam2, active compounds read low 1 | locus YEL003W, strain gim4, active compounds read low 0.997 | locus YEL037C, strain rad23, active compounds read low 1.01 | locus YEL061C, strain CIN8 (second series), active compounds read low 1.01 | locus YEL061C, strain CIN8, active compounds read low 1 | locus YER015W, strain faa2, active compounds read low 0.993 | locus YER016W, strain bim1, active compounds read low 0.997 | locus YER110C, active compounds read low 1.01 | locus YER111C, strain swi4, active compounds read low 0.995 | locus YER155C, strain BEM2 (second series), active compounds read low 0.994 | locus YER155C, strain BEM2, active compounds read low 1 | locus YER167W, strain BCK2, active compounds read low 1.01 | locus YFR010W, strain ubp6, active compounds read low 0.997 | locus YGL078C, strain dbp3, active compounds read low 1.01 | locus YGL086W, strain mad1, active compounds read low 1.01 | locus YGL167C, strain pmr1, active compounds read low 0.987 | locus YGL173C, strain kem1, active compounds read low 0.982 | locus YGL227W, strain vid30, active compounds read low 0.983 | locus YGL240W, strain doc1, active compounds read low 0.982 | locus YGL248W, strain PDE1, active compounds read low 1 | locus YGL253W, strain hxk2, active compounds read low 0.993 | locus YGR078C, strain PAC10, active compounds read low 0.991 | locus YGR135W, strain pre9, active compounds read low 0.991 | locus YGR229C, strain SMI1, active compounds read low 0.985 | locus YGR252W, strain gcn5, active compounds read low 1.08 | locus YHR013C, strain ard1, active compounds read low 0.975 | locus YHR027C, strain rpn1, active compounds read low 0.997 | locus YHR030C, strain SLT2, active compounds read low 1.01 and 0.987 | locus YHR079C, strain IRE1 (second series), active compounds read low 1.01 | locus YHR079C, strain IRE1, active compounds read low 0.983 | locus YHR094C, strain hxt1, active compounds read low 1 | locus YHR129C, strain ARP1, active compounds read low 1.01 | locus YHR142W, strain chs7, active compounds read low 0.995 | locus YHR200W, strain rpn10, active compounds read low 1.01 | locus YIL066C, strain RNR3, active compounds read low 1.03 | locus YIL073C, strain SPO22, active compounds read low 1.06 | locus YIL125W, strain kgd1, active compounds read low 1 | locus YIR030C, strain dcg1, active compounds read low 1 | locus YJL092W, strain hpr5, active compounds read low 0.995 | locus YJL095W, strain BCK1 (second series), active compounds read low 0.992 | locus YJL095W, strain BCK1, active compounds read low 1.01 and 0.996 | locus YJL115W, strain asf1, active compounds read low 0.999 | locus YJL129C, strain trk1, active compounds read low 1 | locus YJL134W, strain LCB3, active compounds read low 1.01 | locus YJL154C, strain vps35, active compounds read low 1 | locus YJL164C, strain tpk1, active compounds read low 0.991 | locus YJL166W, strain qcr8, active compounds read low 0.99 | locus YJL168C, strain set2, active compounds read low 1.02 | locus YJL187C, strain SWE1 (second series), active compounds read low 1.02 | locus YJL187C, strain SWE1, active compounds read low 0.997 | locus YJR043C, strain POL32, active compounds read low 1.02 | locus YJR066W, strain TOR1, active compounds read low 0.959
